Pf Dd2 inh: blocks in vitro growth of P. falciparum Dd2. AID 1347417. 120,000 compounds, 4.3% hits. Potency, µM (doses to about 28.9 µM), for inactives: at the highest dose activity, negative = inhibition, hits mostly inhibitors. P. falciparum Dd2 growth, SYBR Green, 72 h; active means well fitted inhibition curve with a large enough effect;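 further: plate controls were DMSO vehicle for no effect and reference drug for full effect; nearly all actives have a fitted effect of over 65% in size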
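Readout: SYBR Green fluorescence, 485 nm excitation, 535 nm emission, after ~16 h lysis at 37C. Before that, Dd2-infected red cells (2.5% hematocrit) grew 72 h with compound, 29 uM top final concentration.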
Starred values were filed as active, the others as inactive; i = inactive; [ ] = another dose, or the depositor's remark. The full list was thinned out, with hits kept by preference. Potency means the concentration at half of the fitted maximal effect.

SMILES	Pf Dd2 inh
Cc1noc([C@@H]2CN(C(=O)c3occc3C)C[C@H]2COCC2CC2)n1	-14.5%
O=C(C1CCCO1)N1CCc2c(n(Cc3ccccc3)n(-c3ccccc3)c2=O)C1 (stereo not drawn)	14.3%[44.1 µM]
Cn1nccc1OCc1cn2c(=O)n(C)cc(-c3cccc(C(F)(F)F)c3)c2n1	-15.8%[44.1 µM]
CCCNC(=O)N1CCC(c2noc(COc3ccc(C)cc3)n2)CC1	8.91µM*
C=CCCC(CN1CCSCC1)Oc1nc(OC)cc(OC)n1 (stereo not drawn)	-18.2%
O=C(c1ccccc1)N1CCC2(COc3ccncc3[S+](=O)([O-])N2)C1 (stereo not drawn)	5.2%
Cc1nonc1CC(=O)N1CCC2(CCC(=O)N(CCc3ccncc3)C2)CC1	6.2%
CCOc1ccccc1CNC(=O)CSc1nnc(C)c2c(C)n(-c3ccccc3)nc12	-4.4%
c1ccc(CC2=NOC3(CCN(Cc4c[nH]c5ccccc45)CC3)C2)cc1	12.6µM*
COCCN(CCOC)C(=O)[C@@H](C)C1CC[C@@]2(C)CC[C@H](NC(=O)COC)[C@@H](C)[C@@H]2[C@H]1O (stereo partly drawn)	-9.1%
Cc1cccc2cc(C(=O)N3CCCC(Nc4ccc(F)cc4)C3)oc12 (stereo not drawn)	-11.8%
COc1ccc(CC(=O)NC2CCN(c3cc(-c4ccc(OC)cc4)[nH]n3)CC2)cc1	-9.7%
COCCC(=O)N1CCCC1c1nc(C2CCOCC2)no1 (stereo not drawn)	27.1%
CCc1ccc(CNC(=O)c2cc(-c3ccc(Br)s3)nc3ccccc23)cc1	i
COc1ccc(-c2noc([C@@H]3CCCN3C(=O)c3ccc(N(C)C)cc3)n2)cc1OC	i
CCCOCC(=O)N1CCCC(c2cc(N3CCCC3)nc(C)n2)C1 (stereo not drawn)	-4.6%
Cc1ccc(C)c(N2CCN(C(=O)c3ccc4c(c3)N(Cc3ccc(F)cc3)C(=O)c3ccccc3S4=O)CC2)c1 (stereo not drawn)	-15.9%
COCC(=O)NC[C@H]1O[C@H](Cc2cc(-c3ccc(F)cc3)on2)CC[C@@H]1O	14.1µM*
Cc1nnc(-c2cc(-c3cccc(CO)c3)ccn2)n1CCN1CCOCC1	i
CN(C)C[C@H]1C[C@H](CO)CN(C(=O)c2cccc(CCC(C)(C)O)c2)C1	-4.3%
COC(=O)c1ccc(Cn2c(SCC(=O)Nc3ccc(F)cc3)nc3ccccc32)cc1	22.4%
O[C@H]1CC[C@@H](Cc2cc(COc3ccccc3)on2)O[C@@H]1CNCc1cccc(Cl)c1	1.26µM*
CN1CCN(C[C@H]2CN3CC[C@H]2C[C@@H]3CNC(=O)Nc2ccccc2)CC1	21.4%[44.1 µM]
Cc1ccc(-c2nnc(C3CN(C(=O)c4cccnc4C)CC34CCOCC4)o2)cc1 (stereo not drawn)	-13.8%
COC[C@@H]1CN(C(=O)c2ccc(C)nc2)C[C@H]1c1nc(C2CC2)no1	18.0%
SMILES	Pf Dd2 inh
Cc1cccc(C)c1NC(=O)CSc1nc2ccccc2c2nc(CCc3c(C)n[nH]c3C)nn12	21.5%
O=C(CCCc1ccccc1)NCCc1noc(-c2cccnc2)n1	i
O=C(Nc1cccc(-c2cccc(Cl)c2)c1)C1CCN(Cc2cccc(O)c2)CC1	3.98µM*
CCOC(=O)C1CCCN(C(=O)C2CC(c3ccc(CC)cc3)CN(C(=O)c3ccoc3)C2)C1 (stereo not drawn)	1.12µM*
COCc1cc(C[C@@H]2CC[C@H](O)[C@@H](CNCc3ccccc3)O2)no1	i
CO[C@H]1[C@H](NC(=O)c2cc(C)nn2C)c2ccccc2C12CCNCC2	-2.9%
O=C(C1CCCC1)N1CCC2(CC1)CC(Cc1ccccc1)=NO2	21.3%
CC(C)c1ccccc1OCC(=O)c1ccc2c(c1)N(CC(=O)N1CCOCC1)C(=O)CO2	i
C[C@@H]1CN(Cc2nc3c(n2Cc2ccccc2)C(=O)N(CC2CC2)CCN3)C[C@H](C)O1	-14.4%[44.1 µM]
O=C1CC(c2ccccc2)N(C(=O)C2CC2)CCCN(C(=O)NC2CCCCC2)CCN1 (stereo not drawn)	i
COc1ccc(-c2cc(C(=O)NCc3c(C)cc(C)[nH]c3=O)c3c(c2)N(C)CCO3)cc1	-0.7%[44.1 µM]
CCc1ccc(C2CC(C(=O)NC(C)c3ccccc3)CN(C(=O)c3ccoc3)C2)cc1 (stereo not drawn)	i
CCN(C(=O)c1ccc2c(c1)N(S(C)(=O)=O)CC2)c1ccccc1	-14.4%
Cc1ccc(C(=O)c2oc3ccccc3c2NC(=O)COc2ccc(Cl)c(C)c2)cc1	35.8%
CC(=O)Nc1ccc(CN2CCC3(CC2)C(=O)Nc2ccccc23)cc1	-13.6%
Cc1ccc(NC(=O)c2ccc3c(c2)N(C)C2CCCN2C3=O)cc1F (stereo not drawn)	i
Cc1cccc(C(=O)Nc2c(C(=O)N3CCN(c4ccc(F)cc4)CC3)oc3ccccc23)c1	12.6µM*
c1ccc(CC2=NOC3(CCN(C4CCCCC4)CC3)C2)cc1	10µM*
CO[C@H]1[C@H](NC(=O)c2cc3ccccc3n2C)c2ccccc2C12CCNCC2	7.94µM*
Cn1c(CN2CCOC[C@H]2c2ncc(-c3ccc(Cl)cc3)[nH]2)nc2ccccc21	10µM*
Cc1ccc(-c2nnc(C3CN(C(=O)c4ccn[nH]4)CC34CCOCC4)o2)cc1 (stereo not drawn)	i
O=C(Nc1ccc(-c2nnc3n2CCCC3)cc1)c1nccc2ccccc12	-7.6%
COCC1CN(C)CC12CCN(S(=O)(=O)c1cccs1)CC2 (stereo not drawn)	3.55µM*
O=C(Nc1cccc(-c2nnc3n2CCCC3)c1)C1CCCC1	i
COc1ccc(-n2nc(C3CCN(Cc4ccc(N(C)C)cc4)CC3)[nH]c2=O)cc1	-2.6%
SMILES	Pf Dd2 inh
O=C(c1cncc(Br)c1)N1CCC(c2nc(C3CCOCC3)no2)CC1	i
CNC(=O)C1(C)CN(Cc2ccccc2)Cc2ccc(Nc3ccccc3)nc21 (stereo not drawn)	10µM*
COc1ccc(NC(=O)C2=C(C)Nc3nc(SCc4ccc(Cl)cc4)nn3C2c2cccc(OC)c2OC)cc1 (stereo not drawn)	i
Cc1ccc(CN2C(=O)NC3(CCN(C(=O)c4ccccn4)CC3)C2=O)cc1	15.5%
Cc1cc(C)n(CCC(=O)NCCc2noc(-c3ccncc3)n2)n1	-5.2%
NS(=O)(=O)c1ccc(CCNCC2(O)CCNC2)cc1 (stereo not drawn)	6.4%
O=C(Nc1ccc2c(c1)OCCO2)N1CCC(Cc2nc(-c3cccnc3)n[nH]2)C1 (stereo not drawn)	3.55µM*
CC(C)(C)CN1CCOC[C@H]1c1ncc(-c2ccc(F)cc2F)[nH]1	i
O=C(C1CCCC1)N1CCN(C(=O)N2CC3CC(C2)[C@H]2CCCC(=O)N2C3)CC1 (stereo partly drawn)	24.5%
O=C(O)C1CCCN(Cc2ccccc2OCCCN2CCOCC2)C1 (stereo not drawn)	-1.0%
CS(=O)(=O)c1ccc(-c2ccc(CN3CCOCC3)cn2)cc1	11.4%
Fc1ccc(CN2CCOC[C@H]2c2ncc(-c3ccc(Cl)s3)[nH]2)cc1	11.2µM*
Cc1nc2c(NS(=O)(=O)c3cccc(C#N)c3)cccn2n1	3.0%
O=C(NCc1ccncc1)C1CCN(C(=O)c2ncn3c2COC(c2ccc(F)cc2)C3)CC1 (stereo not drawn)	-14.2%
O=C(Cc1ccccc1)N1CCC(Cc2nc(-c3cccnc3)n[nH]2)C1 (stereo not drawn)	i
COC(=O)[C@@H](CC(C)C)NC(=O)[C@@H]1C[C@@H](n2nnc(C(N)=O)c2C(N)=O)CCN1C(=O)c1cccn1C	-9.9%
CC1CCC(NC(=O)Cn2ncc3c4ccccc4n(Cc4ccc(F)cc4)c3c2=O)CC1 (stereo not drawn)	-7.7%
COc1cccc(Nc2sc(C(=O)c3ccc(Cl)cc3)c(N)c2C(=O)NCCc2ccc(OC)c(OC)c2)c1	-20.2%
COCC1CN(C)CC12CCN(Cc1ccc(F)cc1F)CC2 (stereo not drawn)	-25.4%
Cc1ccc(C(=O)N2CCCC(c3nn[nH]n3)C2)cn1 (stereo not drawn)	12.9%
Cc1nc(-c2ccc(F)cc2)cc([C@H]2CN3CC[C@H]2C[C@@H]3CNC(=O)c2ccco2)n1	i

Compound activity (PubChem BioAssay)
